Measurements reported in the supplement of paper PMC10338343.
± gives the standard deviation.

System: MILI (PIWIL2) piRISC loaded with L1MC piRNA (26 nt)
Assay: pre-steady-state target cleavage rate (min^-1); guide: L1MC piRNA 5'p-UAACUAAAUACUAUGCAAGCUGUAGG; MIWI and MILI are mouse PIWI proteins and EfPiwi is from a freshwater sponge; tags in brackets are library labels; higher = faster piRNA-guided slicing of the target
Settings: auxiliary factor: 500 nM mouse GTSF1
Procedure, shortened: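 The pre-steady-state cleavage rate was calculated from a burst-and-steady-state fit. Data came from Cleave-'n-Seq, in which […] transcribed, DNA-blocked target RNA library was mixed with 1 nM active affinity-purified piRISC carrying one synthetic guide, with or without 500 nM GTSF1 partner protein, in HEPES–potassium acetate buffer at 33 °C for 0–8 or 0–960 min. Uncleaved targets were sequenced and normalised to depth and to weakly complementary targets, three trials were pooled, and k3 was capped at 0.0001 min^-1.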
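Note: 1 nM active piRISC with 0.1 nM target library at 33 °C single turnover.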

Row | Sequence | pre-steady-state target cleavage rate
1 | UCCUGGAUGUCCUUGCUUAGUAUUAAGUUA | 0.0115 ± 0.0047
2 | UCCUCCUACAGCUUGCUAAGUAUUUAGAAA | 0.0796 ± 0.016
3 | UCCUCCUACAGCUUGCAUAGUAUUUAGUGUA | 0.158 ± 0.027
4 | UCCUGGAUGAGCUUGCAUAGUAUUUCGUUA | 0.0995 ± 0.028
5 | UCCUGGAUGAGCUUGCAAAGUUUUUAGUUA | 0.00724 ± 0.004
6 | UCCUGGAUCAGCAAGCAUAGUAUUUAGAAA | 0.101 ± 0.013
7 | UCCUCCUACAGCUUGCAUACUUUUUAGUUA | 0.00693 ± 0.0043
8 | UCCUGGAUGUCCUUGCAUAGUAUUAUCUUA | 0.0177 ± 0.0079
9 | UCCUGGAACUCCUUGCAUAGUAUUUACAAA | 0.241 ± 0.061
10 | UCCUGGAUGUCCUUGCAUAGUAUUUACUAA | 0.0464 ± 0.011
11 | UCCUGGAUGUCGAUGCAGAGUAUUUAGUUA | 0.00473 ± 0.0028
12 | UCCUGGAUGAGCUUGCAUAGUAUUUUCAUA | 0.0108 ± 0.0059
13 | UCCUGGAACAGCUACGAUAGUAUUUAGUUA | 0.147 ± 0.011
14 | UCCUCCUACAGCUUGCAAUCUAUUUACAAA | 0.0157 ± 0.0069
15 | UCCUGGAUGUCGAACGAUCAGUAUUUAGUUA | < 0.0001
16 | UCCUGGAUGUCCUUGCAUUCUAUUUAGUUA | 0.00856 ± 0.0043
17 | UCCUGGUUGUGCUUGCAUAGUAUUUUCAAA | 0.00513 ± 0.005
18 | UCCUGGAUCAGCAACCAUAGUAUUUAGUAA | 0.0962 ± 0.012
19 | UCCUCCUACAGCUUGCAUACUAUUUUCAAA | 0.0677 ± 0.018

Row | Sequence | pre-steady-state target cleavage rate
20 | UCCUGGAACACGAUGCAUAGUAUUUUCAAA | 0.0494 ± 0.017
21 | UCCUGGAUGAGCUUGCAUAGUAUAAAGUAA | 0.0682 ± 0.02
22 | UCCUGGAUGUCCUUGCAUACUAAUUAGUUA | 0.00561 ± 0.0042
23 | UCCUGGAUGUGCUUGCUUAGUAUUAAGUUA | 0.0615 ± 0.017
24 | UCCUGGAUGUGCUUGCUUAGUAUUUACUUA | 0.0644 ± 0.015
25 | UCCUGGAUCAGCUUGCAUAUGUAUUUAGUUA | 0.00465 ± 0.0046
26 | UCCUGGAACAGCUUGCAUAGCUAUUUAGUUA | 0.00904 ± 0.0044
27 | UCCUGGAUGAGCUUGCAUAGUAUAUUGUUA | 0.0743 ± 0.017
28 | UCCUGGAUCAGCUACCAUAGUAUUUAGUAA | 0.127 ± 0.012
29 | UCCUGGAUGUCCAACCAUAGUAUUUAGUUA | 0.00412 ± 0.004
30 | UCCUCCUACAGCUUGCAUAGAAUAUAGUUA | 0.0822 ± 0.019
31 | UCCUGGUACAGCUUGCAUACUAUAUAGUUA | 0.0326 ± 0.013
32 | UCCUCCUACAGCUUGCAUAGUAAAUAGAAA | 0.0692 ± 0.02
33 | UCCUGGAACAGCUUGCAUACUAUUUAGAAA | 0.0271 ± 0.011
34 | UCCUGGAUGUCGAAGCAUAGUAUAAAGUUA | 0.0127 ± 0.0053
35 | UCCUGGAUGAGCUUGCAAAGUAUUUACUUA | 0.046 ± 0.014
36 | UCCUGCUACAGCUUGCUUAGUAUUUACAAA | 0.0114 ± 0.0054
37 | UCCUGGAUCAGCUUGCUAAGUAUUUUCAAA | 0.00483 ± 0.0036

Same assay, conditions: auxiliary factor: none (no GTSF1)

Row | Sequence | pre-steady-state target cleavage rate
38 | UCCUGGAUGUCGAACGUAUCUAAUUUAGUUA | < 0.0001
39 | UCCUGGAUGUCGUACGAUAGUAUUUAGUUA | < 0.0001
40 | UCCUGGAUGUCGAUCCAUAGUAUUUAGAUA | < 0.0001
